One test deals with CTCFL. As to the kind of experiment: pooled miR-30 sensor sort-seq; sequence = guide strand. As to conditions: shRNA.
The sequence TTGAATTATGTAAAACATCTTT yielded a sensor-assay potency score (higher = more potent) of -0.709. As to TAAAGGTGAACCTTGCTCCTAT, the sensor-assay potency score (higher = more potent) amounted to 0.214.

As to TTTGGGGACATTTTCGCCGTGT, the sensor-assay potency score (higher = more potent) was -0.126.

Turning to TTATTTTCTAGTCTAATCTAGT, the sensor-assay potency score (higher = more potent) was -0.371.

The next test has as its target CTDSP1. The description is as above. The following applies: shRNA.
On to TACACGTCGTCCACACGGCTGA, for which the sensor-assay potency score (higher = more potent) was -0.19.

The sequence TTGGACTGGGGTCTTAGGGATG returned a sensor-assay potency score (higher = more potent) of -1.55.

With TATTGGACTGGGGTCTTAGGGA, the sensor-assay potency score (higher = more potent) is -0.481. The sequence TTGTCCAGGATGAGCACCCGCC gave a sensor-assay potency score (higher = more potent) of -0.921. The same measure, in the same setting: next, TAGACCTGGTGGACCACCCCAT: -0.5; TTCACTGGCTTGAAGGAGCTGT: 0.427; TCGATGACCACGCAGATCTTGT: -1.32. In turn, TGAGCACTGAGTACACGTCGTC showed a sensor-assay potency score (higher = more potent) of -0.158. TTGTTCACTGGCTTGAAGGAGC yielded a sensor-assay potency score (higher = more potent) of -0.757. TTTGAAGGCACTGACACGGGGC showed a sensor-assay potency score (higher = more potent) of 0.517. On the same count and under the same terms, next, TACAGCATTGTCTGGATGGAAG: -1.6; TCCAGGTCGATGACCACGCAGA: -1.79.

The record behind these values is the OligoGym collection.
Note: reference of the scale not given here.
